Test results published in article PMC7862700, “An all-to-all approach to the identification of sequence-specific readers for epigenetic DNA modifications on cytosine”.

Assays:
Experiment in all cases: DAPPL (digital affinity profiling via proximity ligation, sequencing); 10 mM Tris-HCl pH 7.5, 50 mM NaCl, 1 mM DTT, 4% glycerol, room temperature, 30 min; GST-TFs on glutathione beads, 16-mer random dsDNA library, 0.1% formaldehyde crosslink after washing; high values mean tight binding
Conditions in all cases: protein: recombinant; tags: N-terminal GST; dsDNA, one strand shown
FLI1 = biological target: T1, FLI1 (Homo sapiens, UniProt Q01543 1-452)
T1 sequence: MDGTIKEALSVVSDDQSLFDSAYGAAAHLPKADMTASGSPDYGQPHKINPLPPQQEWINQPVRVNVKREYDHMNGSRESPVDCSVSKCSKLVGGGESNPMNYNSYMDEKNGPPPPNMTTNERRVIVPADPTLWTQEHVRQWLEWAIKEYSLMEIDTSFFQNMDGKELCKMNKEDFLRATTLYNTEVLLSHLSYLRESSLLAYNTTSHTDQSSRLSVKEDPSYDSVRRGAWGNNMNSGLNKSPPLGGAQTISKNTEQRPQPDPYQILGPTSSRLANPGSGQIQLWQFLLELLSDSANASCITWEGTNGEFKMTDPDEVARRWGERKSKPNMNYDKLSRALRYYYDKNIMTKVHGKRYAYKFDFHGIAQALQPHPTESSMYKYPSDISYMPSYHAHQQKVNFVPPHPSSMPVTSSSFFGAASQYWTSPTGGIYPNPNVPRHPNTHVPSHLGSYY
Method in brief: (§1)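 Pools were built from human transcription factors expressed in yeast as GST fusions, captured on glutathione beads and DNA-barcoded, along with a tag-only sample. Incubation with 200 nmole of a 16-mer random double-stranded DNA library lasted 30 min at room temperature in Tris/NaCl/DTT/glycerol buffer, and was followed by washing, 0.1% formaldehyde crosslinking, proximity ligation, PCR amplification and Illumina NextSeq500 sequencing. Binding signal is the quotient of each hexamer's read frequency for a factor and its frequency for the tag-only sample.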

GABPA = biological target: T2, GABPA (Homo sapiens, UniProt Q06546 1-454)
T2 sequence: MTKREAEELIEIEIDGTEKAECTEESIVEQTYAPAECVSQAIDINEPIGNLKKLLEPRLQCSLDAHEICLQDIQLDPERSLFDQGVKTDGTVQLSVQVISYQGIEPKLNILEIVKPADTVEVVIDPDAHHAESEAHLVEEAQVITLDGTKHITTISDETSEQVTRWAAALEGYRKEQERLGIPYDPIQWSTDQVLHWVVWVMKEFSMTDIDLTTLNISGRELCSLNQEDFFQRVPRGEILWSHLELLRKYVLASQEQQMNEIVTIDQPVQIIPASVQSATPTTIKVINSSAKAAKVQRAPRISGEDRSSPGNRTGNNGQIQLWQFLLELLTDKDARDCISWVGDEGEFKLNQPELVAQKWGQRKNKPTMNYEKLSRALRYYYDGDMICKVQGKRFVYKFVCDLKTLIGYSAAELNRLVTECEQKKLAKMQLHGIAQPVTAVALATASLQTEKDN
Method in brief: as §1

ERG = biological target: T3, ERG (Homo sapiens, UniProt P11308 1-479)
T3 sequence: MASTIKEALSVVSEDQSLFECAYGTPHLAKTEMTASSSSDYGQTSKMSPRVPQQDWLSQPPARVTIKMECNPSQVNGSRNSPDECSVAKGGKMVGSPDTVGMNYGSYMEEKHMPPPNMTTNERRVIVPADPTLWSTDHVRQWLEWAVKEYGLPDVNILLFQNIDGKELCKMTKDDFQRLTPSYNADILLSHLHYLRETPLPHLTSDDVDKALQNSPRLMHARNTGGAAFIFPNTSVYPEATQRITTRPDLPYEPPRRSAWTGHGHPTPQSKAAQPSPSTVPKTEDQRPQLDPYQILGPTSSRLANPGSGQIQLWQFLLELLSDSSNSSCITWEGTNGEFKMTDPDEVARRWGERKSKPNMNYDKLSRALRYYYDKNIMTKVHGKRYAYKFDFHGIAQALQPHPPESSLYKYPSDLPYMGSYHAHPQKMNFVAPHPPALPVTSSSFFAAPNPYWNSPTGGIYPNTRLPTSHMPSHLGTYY
Method in brief: as §1

ELF1 = ELF1 (Homo sapiens, UniProt P32519 1-619)
Method in brief: as §1

EHF = biological target: T4, EHF (Homo sapiens, UniProt Q9NZC4 1-300)
T4 sequence: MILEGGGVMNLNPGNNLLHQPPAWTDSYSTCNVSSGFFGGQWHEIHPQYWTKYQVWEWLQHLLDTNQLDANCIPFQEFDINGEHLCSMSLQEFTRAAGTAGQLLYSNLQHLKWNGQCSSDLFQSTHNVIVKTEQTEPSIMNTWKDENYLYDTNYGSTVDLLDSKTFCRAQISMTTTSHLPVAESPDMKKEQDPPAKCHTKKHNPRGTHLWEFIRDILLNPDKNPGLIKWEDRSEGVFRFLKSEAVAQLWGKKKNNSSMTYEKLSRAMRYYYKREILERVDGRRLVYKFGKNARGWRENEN
Method in brief: as §1

SPI1 = SPI1 (Homo sapiens, UniProt P17947 1-270)
Method in brief: as §1

SPIB = SPIB (Homo sapiens, UniProt Q01892 1-262)
Method in brief: as §1

ELK3 = biological target: T5, ELK3 (Homo sapiens, UniProt P41970 1-407)
T5 sequence: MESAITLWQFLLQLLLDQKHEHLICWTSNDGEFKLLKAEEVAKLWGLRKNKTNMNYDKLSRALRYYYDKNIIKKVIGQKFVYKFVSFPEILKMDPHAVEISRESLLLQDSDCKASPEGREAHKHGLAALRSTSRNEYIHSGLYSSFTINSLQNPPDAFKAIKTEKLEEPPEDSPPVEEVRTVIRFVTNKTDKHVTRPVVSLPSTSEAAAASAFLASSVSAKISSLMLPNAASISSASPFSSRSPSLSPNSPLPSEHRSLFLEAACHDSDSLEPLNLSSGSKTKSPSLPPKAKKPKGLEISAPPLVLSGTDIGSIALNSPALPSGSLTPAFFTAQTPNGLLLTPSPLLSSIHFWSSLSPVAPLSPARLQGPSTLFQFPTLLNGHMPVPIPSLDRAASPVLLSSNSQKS
Method in brief: as §1

ETV5 = ETV5 (Homo sapiens, UniProt P41161 1-510)
Method in brief: as §1

ELF4 = ELF4 (Homo sapiens, UniProt Q99607 1-663)
Method in brief: as §1

ETV2 = biological target: T6, ETV2 (Homo sapiens, UniProt O00321 1-342)
T6 sequence: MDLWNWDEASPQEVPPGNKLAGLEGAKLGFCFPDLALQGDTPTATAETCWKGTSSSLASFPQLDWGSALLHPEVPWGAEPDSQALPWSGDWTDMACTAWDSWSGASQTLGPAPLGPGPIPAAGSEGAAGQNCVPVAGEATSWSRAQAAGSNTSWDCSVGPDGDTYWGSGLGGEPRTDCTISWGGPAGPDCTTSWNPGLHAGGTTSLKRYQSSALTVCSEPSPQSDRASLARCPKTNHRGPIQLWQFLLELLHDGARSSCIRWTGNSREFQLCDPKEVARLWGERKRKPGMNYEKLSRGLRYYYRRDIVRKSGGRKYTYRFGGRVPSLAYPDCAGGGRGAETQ
Method in brief: as §1

ELF3 = biological target: T7, ELF3 (Homo sapiens, UniProt P78545 1-371)
T7 sequence: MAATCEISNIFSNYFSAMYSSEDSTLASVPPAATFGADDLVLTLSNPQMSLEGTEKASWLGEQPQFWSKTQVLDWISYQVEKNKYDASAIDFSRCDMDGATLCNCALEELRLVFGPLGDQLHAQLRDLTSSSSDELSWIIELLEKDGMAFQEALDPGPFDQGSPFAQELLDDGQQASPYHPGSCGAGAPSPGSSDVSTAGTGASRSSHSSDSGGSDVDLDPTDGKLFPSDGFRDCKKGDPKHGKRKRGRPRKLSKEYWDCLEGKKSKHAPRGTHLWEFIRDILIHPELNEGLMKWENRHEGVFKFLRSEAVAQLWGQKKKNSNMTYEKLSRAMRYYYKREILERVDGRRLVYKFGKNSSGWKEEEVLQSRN
Method in brief: as §1

ETV1 = ETV1 (Homo sapiens, UniProt P50549 1-477)
Method in brief: as §1

ERF = biological target: T8, ERF (Homo sapiens, UniProt P50548 1-548)
T8 sequence: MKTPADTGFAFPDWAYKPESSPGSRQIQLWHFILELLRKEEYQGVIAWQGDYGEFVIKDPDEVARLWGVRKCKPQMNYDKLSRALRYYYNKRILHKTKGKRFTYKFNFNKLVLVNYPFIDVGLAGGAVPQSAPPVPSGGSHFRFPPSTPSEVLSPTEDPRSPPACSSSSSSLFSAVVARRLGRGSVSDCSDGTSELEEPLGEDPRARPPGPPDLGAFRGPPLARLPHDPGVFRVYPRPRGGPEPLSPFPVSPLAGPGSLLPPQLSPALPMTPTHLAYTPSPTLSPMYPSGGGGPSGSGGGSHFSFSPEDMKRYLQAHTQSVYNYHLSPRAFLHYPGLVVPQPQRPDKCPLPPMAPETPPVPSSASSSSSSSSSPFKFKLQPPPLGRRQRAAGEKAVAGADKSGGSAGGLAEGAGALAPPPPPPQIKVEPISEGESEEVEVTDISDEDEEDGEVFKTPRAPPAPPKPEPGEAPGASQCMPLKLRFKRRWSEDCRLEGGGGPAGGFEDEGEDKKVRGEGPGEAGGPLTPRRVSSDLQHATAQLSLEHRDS
Method in brief: as §1

ETV3L = biological target: T9, ETV3L (Homo sapiens, UniProt Q6ZN32 1-361)
T9 sequence: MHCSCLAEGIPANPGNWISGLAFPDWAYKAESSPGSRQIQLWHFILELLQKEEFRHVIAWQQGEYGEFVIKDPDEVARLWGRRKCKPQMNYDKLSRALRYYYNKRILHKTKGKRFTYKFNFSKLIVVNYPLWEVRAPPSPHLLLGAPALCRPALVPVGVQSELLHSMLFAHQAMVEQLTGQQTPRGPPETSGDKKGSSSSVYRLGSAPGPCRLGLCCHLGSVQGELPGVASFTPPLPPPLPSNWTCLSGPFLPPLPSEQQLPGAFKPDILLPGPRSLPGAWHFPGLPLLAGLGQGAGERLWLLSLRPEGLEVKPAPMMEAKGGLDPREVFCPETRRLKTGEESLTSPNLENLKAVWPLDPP
Method in brief: as §1

ETS2 = biological target: T10, ETS2 (Homo sapiens, UniProt P15036 1-469)
T10 sequence: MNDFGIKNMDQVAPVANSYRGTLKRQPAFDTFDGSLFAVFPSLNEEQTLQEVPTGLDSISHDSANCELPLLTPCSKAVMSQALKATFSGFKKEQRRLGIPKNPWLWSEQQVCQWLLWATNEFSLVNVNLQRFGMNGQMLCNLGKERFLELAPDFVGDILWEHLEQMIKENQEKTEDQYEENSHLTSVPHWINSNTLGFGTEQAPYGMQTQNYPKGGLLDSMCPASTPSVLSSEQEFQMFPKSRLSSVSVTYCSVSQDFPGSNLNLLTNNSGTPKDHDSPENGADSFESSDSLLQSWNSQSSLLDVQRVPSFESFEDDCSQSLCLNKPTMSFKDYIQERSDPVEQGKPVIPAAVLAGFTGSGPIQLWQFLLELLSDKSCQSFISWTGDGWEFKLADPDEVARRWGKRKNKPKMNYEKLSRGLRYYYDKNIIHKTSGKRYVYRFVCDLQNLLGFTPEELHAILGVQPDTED
Method in brief: as §1

ETV7 = biological target: T11, ETV7 (Homo sapiens, UniProt Q9Y603 1-341)
T11 sequence: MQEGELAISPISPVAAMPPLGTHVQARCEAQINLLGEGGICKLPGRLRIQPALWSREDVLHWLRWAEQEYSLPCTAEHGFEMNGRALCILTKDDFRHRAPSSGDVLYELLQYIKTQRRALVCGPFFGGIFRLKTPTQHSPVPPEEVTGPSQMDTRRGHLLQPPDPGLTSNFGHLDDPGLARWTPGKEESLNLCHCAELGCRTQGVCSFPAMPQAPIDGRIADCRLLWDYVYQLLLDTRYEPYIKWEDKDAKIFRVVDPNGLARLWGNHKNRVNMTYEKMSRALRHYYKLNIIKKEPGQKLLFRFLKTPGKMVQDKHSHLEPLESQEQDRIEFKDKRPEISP
Method in brief: as §1

ETV3 = biological target: T12, ETV3 (Homo sapiens, UniProt P41162-2 1-143)
T12 sequence: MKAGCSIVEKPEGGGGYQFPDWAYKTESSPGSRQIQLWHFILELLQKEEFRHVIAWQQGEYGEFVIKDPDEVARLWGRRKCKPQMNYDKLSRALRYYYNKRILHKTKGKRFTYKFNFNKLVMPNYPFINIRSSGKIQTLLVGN
Method in brief: as §1

ETV6 = ETV6 (Homo sapiens, UniProt P41212 1-452)
Method in brief: as §1

Sequence of ETV1 (P50549 whole entry): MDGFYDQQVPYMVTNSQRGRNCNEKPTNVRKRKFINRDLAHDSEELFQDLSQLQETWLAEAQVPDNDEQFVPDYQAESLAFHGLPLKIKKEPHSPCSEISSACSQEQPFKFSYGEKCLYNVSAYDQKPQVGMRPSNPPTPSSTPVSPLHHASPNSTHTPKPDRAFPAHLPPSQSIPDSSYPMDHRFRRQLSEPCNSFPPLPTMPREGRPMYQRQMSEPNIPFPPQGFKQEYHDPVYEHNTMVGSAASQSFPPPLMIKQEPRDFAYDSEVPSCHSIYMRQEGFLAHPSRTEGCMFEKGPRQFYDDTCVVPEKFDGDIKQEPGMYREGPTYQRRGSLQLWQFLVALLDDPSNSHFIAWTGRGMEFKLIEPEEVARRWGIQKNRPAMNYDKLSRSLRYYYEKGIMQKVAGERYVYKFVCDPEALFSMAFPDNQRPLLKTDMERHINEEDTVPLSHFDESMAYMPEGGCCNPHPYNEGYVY
Sequence of ELF1 (P32519 whole entry): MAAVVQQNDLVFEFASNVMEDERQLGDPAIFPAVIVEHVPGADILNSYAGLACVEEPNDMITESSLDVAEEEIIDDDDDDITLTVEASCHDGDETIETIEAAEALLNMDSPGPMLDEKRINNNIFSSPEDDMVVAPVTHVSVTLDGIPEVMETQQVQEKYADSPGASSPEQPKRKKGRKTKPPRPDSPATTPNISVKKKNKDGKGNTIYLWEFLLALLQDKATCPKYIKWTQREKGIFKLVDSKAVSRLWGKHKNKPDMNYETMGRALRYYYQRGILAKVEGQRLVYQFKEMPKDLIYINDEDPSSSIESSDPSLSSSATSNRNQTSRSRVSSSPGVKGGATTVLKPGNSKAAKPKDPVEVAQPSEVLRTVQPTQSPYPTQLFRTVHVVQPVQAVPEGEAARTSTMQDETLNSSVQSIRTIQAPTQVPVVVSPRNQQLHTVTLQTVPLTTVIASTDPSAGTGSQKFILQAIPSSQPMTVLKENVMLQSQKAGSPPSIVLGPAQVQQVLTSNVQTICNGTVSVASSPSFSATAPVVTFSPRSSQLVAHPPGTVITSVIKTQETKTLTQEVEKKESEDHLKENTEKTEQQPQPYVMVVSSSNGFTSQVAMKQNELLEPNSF
Sequence of ETV6 (P41212 whole entry): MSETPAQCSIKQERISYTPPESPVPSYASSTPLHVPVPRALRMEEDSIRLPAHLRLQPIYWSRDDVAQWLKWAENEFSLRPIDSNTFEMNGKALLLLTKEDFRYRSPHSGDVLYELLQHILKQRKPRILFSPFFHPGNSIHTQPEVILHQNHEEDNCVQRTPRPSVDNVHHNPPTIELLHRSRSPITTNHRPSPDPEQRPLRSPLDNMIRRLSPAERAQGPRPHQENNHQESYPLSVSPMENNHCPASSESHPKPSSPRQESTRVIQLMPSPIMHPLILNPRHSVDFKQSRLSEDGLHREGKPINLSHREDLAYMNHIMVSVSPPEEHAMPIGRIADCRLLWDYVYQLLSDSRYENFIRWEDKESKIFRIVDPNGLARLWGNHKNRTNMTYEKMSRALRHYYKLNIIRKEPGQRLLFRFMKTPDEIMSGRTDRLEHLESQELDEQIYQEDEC
Sequence of ELF4 (Q99607 whole entry): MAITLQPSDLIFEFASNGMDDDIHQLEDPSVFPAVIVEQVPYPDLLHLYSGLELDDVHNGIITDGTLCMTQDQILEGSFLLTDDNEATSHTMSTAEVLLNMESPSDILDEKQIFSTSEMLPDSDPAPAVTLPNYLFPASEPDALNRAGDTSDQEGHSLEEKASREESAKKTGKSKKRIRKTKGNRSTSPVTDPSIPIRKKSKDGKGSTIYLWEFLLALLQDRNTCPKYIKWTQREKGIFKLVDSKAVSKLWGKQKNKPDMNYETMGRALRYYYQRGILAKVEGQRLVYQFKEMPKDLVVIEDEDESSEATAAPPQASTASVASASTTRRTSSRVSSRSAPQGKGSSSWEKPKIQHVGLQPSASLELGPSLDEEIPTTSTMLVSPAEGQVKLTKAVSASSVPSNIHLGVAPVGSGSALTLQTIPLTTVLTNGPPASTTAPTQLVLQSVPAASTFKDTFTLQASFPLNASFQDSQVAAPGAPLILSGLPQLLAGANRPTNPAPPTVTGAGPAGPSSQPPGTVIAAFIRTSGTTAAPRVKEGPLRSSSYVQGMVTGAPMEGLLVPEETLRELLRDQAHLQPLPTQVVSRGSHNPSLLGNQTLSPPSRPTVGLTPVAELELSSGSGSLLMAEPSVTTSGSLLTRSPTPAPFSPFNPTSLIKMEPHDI
Sequence of ETV5 (P41161 whole entry): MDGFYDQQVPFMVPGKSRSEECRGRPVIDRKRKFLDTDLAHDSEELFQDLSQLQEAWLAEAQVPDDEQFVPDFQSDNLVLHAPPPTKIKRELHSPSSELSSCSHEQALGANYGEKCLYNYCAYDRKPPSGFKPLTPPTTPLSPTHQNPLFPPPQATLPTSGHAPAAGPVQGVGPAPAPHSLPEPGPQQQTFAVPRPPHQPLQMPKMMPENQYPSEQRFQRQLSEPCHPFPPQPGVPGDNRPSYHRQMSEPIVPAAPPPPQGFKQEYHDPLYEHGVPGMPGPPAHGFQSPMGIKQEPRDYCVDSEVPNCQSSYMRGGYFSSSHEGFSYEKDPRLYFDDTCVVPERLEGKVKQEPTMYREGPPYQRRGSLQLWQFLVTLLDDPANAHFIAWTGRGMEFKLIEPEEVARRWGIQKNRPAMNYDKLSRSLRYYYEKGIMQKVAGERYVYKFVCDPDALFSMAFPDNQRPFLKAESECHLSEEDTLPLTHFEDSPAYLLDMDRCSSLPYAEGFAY
Sequence of SPIB (Q01892 whole entry): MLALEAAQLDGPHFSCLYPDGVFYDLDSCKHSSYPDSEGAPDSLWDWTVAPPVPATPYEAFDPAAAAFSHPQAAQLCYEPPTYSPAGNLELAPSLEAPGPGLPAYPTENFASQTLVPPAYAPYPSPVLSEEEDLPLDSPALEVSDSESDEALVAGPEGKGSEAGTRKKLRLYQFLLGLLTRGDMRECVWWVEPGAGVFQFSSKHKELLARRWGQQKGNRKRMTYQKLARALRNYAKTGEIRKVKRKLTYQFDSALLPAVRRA

How did the binding signal (FLI1) turn out when GCTTGT was run?
The binding signal was 1.22 fold enrichment (6-mer frequency, TF over GST control).

What about the binding signal (GABPA) of the same sequence?
Its binding signal is 1.08 fold enrichment (6-mer frequency, TF over GST control).

What about the binding signal (ERG) of the same sequence?
Its binding signal is 1.05 fold enrichment (6-mer frequency, TF over GST control).

What about the binding signal (ELF1) of the same sequence?
Its binding signal is 1.11 fold enrichment (6-mer frequency, TF over GST control).

And the binding signal (EHF)?
Its binding signal is 1.13 fold enrichment (6-mer frequency, TF over GST control).

What about the binding signal (SPI1) of the same sequence?
Its binding signal is 1.15 fold enrichment (6-mer frequency, TF over GST control).

What about the binding signal (SPIB) of the same sequence?
The binding signal was 1.13 fold enrichment (6-mer frequency, TF over GST control).

And the binding signal (ELK3)?
The binding signal was 1.12 fold enrichment (6-mer frequency, TF over GST control).

What about the binding signal (ETV5) of the same sequence?
Its binding signal is 1.2 fold enrichment (6-mer frequency, TF over GST control).

And the binding signal (ELF4)?
Its binding signal is 1.07 fold enrichment (6-mer frequency, TF over GST control).

What about the binding signal (ETV2) of the same sequence?
The binding signal was 1.03 fold enrichment (6-mer frequency, TF over GST control).

What about the binding signal (ELF3) of the same sequence?
Its binding signal is 1.09 fold enrichment (6-mer frequency, TF over GST control).

And the binding signal (ETV1)?
Its binding signal is 1.13 fold enrichment (6-mer frequency, TF over GST control).

And the binding signal (ERF)?
Its binding signal is 1.18 fold enrichment (6-mer frequency, TF over GST control).

What about the binding signal (ETV3L) of the same sequence?
The binding signal was 1.02 fold enrichment (6-mer frequency, TF over GST control).

What about the binding signal (ETS2) of the same sequence?
The binding signal was 1.07 fold enrichment (6-mer frequency, TF over GST control).

What about the binding signal (ETV7) of the same sequence?
Its binding signal is 1.09 fold enrichment (6-mer frequency, TF over GST control).

And the binding signal (ETV3)?
Its binding signal is 1.11 fold enrichment (6-mer frequency, TF over GST control).

What about the binding signal (ETV6) of the same sequence?
Its binding signal is 1.02 fold enrichment (6-mer frequency, TF over GST control).
